# TDP1 inh = qHTS Assay for Inhibitors of Tyrosyl-DNA Phosphodiesterase (TDP1); Tyrosyl-DNA phosphodiesterase 1 (Homo sapiens), Q9NUW8; recombinant TDP1, AlphaScreen DNA substrate cleavage; Potency, µM (top dose mostly 130 µM), for the others: top-dose activity change, negative = inhibition, actives largely listed as inhibitors; 350,000 tested, 0.28% active; AID 485290, 2010; further: on the % scale 0 is the no-effect control and ±100 the full control effect; nearly all actives have a fitted effect of over 40% in size
#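 AlphaScreen read-out: signal falls as enzyme removes the 3' tyrosine-FITC from a 5'-biotinylated DNA oligo (15 nM, 5 min, RT). Enzyme was E. coli-made recombinant Tdp1 at 1 nM, exposed to compound for 15 min beforehand; beads 10 ug/ml, 10 min.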
# TDP1 cell CPT = qHTS for Inhibitors of human tyrosyl-DNA phosphodiesterase 1 (TDP1): qHTS in cells in presence of CPT; 420,000 tested, 12% active; chicken DT40 Tdp1-/-;hTDP1 cells + 20 nM CPT, ATP luminescence, 48 h; Potency, µM (highest dose often 46.2 µM), without a hit: at the highest dose activity change, negative = growth inhibition, hits mostly inhibitors; further: on the % scale 0 is the no-effect control and ±100 the full control effect; nearly all actives have a fitted effect of over 55% in size
#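 Chicken DT40 Tdp1-/- cells stably complemented with human TDP1 were seeded at 400 cells/well in medium containing 20 nM camptothecin, exposed to pin-transferred compounds, and grown at 37 °C for at least 48 hr. Viability was read as ATP luminescence.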
# TDP1 cell noCPT = qHTS for Inhibitors of human tyrosyl-DNA phosphodiesterase 1 (TDP1): qHTS in cells in absence of CPT. 420,000 tested, 15% active. DT40 Tdp1-/- hTDP1 cells, no CPT, ATP luminescence, 48 h. AID 686978, 2013. Potency, µM (series often up to 46.2 µM), for inactives: at the highest dose activity change, negative = growth inhibition, usual class: inhibitors; further: on the % scale 0 is the no-effect control and ±100 the full control effect; nearly all actives have a fitted effect of over 55% in size
#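 Seeded 400 DT40-hTDP1 cells/well (vehicle DMSO, no 20 nM CPT); pinned compounds; ≥48 hr at 37 °C; CellTiter-Glo luminescence as viability measure.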
# ClpP mod = qHTS Assay for Activators of ClpP; ATP-dependent Clp protease proteolytic subunit (Bacillus subtilis (strain 168)), P80244; purified B. subtilis ClpP, FRET peptide cleavage, 20 min; Potency, µM (top dose mostly 57.5 µM), for the others: at the highest dose activity change, negative = active; 340,000 tested, 1.9% active; AID 651965, 2013; active means well fitted falling curve with a large enough effect; inconclusive means small, poorly fitted or top-dose-only effect; inactive means no such curve, though single readings can be large or run the other way; further: the source files actives as falling curves though it sought activators and does not explain the sign; nearly all actives have a fitted effect of over 65% in size
# Target sequence (P80244 whole entry, looked up): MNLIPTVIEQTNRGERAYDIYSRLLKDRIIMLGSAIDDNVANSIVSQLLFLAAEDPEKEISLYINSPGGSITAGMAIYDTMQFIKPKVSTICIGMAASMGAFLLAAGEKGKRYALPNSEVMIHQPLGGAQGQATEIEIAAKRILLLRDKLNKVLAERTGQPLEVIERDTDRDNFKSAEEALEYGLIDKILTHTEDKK
#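 ClpP 10 microg/mL final, pH 8 Tris/KCl buffer with BSA, glycerol, Tween-20; compound pinned in; FRET-FV substrate; RT 20 min; Ex320/Em430; ΔFRET vs ADEP 5.8 microM, DMSO, no enzyme.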
# Starred values were filed as active, the others as inactive; ? = inconclusive; · = no result given; [ ] = remark or other dose. Compounds with a hit are over-represented: about 17% of the library has one in this group of screens. Unless noted, the call rests on the fitted dose curve; in most records, active means well fitted curve in the direction sought with a large enough effect; inconclusive means small, poorly fitted or top-dose-only effect, or another doubt; inactive means no such curve, though single readings can be large; an effect the other way counts as inactive or inconclusive. Potency means the concentration at half of the fitted maximal effect.
SMILES,TDP1 inh,TDP1 cell CPT,TDP1 cell noCPT,ClpP mod
Cc1cccc(NC(=O)CSc2ncnc3sc(C)c(C)c23)n1,·,16.4µM*,18.4µM*,-1.9%
COc1ccc(CC(=O)NCc2ccc3c(c2)cc(C)n3C)cc1OC,3.5%,-27.2%,14.6µM*,-6.4%
c1ccc(-c2nc(N3CCCCCC3)c3ccccc3n2)nc1,13.5%,2.06µM*,2.31µM*,-1.9%
CC(C)c1ccc(Nc2cc(C(=O)NCCc3ccccc3)c3ccccc3n2)cc1,2.3%,?,?,115.7%
CCc1ccc(O)c(N=Cc2ccccc2O)c1,7.0%,?,-14.6%,-1.1%
COc1ccc(N2CCN(C(CNC(=O)c3c(F)cccc3F)c3ccc4c(c3)OCO4)CC2)cc1 (stereo not drawn),7.7%,?,16.4µM*,-4.4%
CCOc1ccc(C(=O)NCC(c2ccc3c(c2)OCO3)N2CCN(c3ccccc3F)CC2)cc1 (stereo not drawn),7.7%,16.4µM*,20.6µM*,1.0%
CN1CCN(S(=O)(=O)c2cccc(C(=O)N(Cc3nnc(-c4ccc(Cl)cc4)o3)C3CC3)c2)CC1,-10.2%,20.6µM*,?,·
O=C(COc1ccc(F)cc1)N1CCCc2ccccc21,0.8%,-4.9%,?,0.4%
COCc1cc(O)c(O)c(O)c1-c1c(COC)cc(O)c(O)c1O,·,5.01µM*,4.47µM*,-1.8%
CCOC(=O)c1cnn2c(C(F)(F)F)cc(-c3ccccc3)nc12,2.9%,?,-26.6%,-10.2%
CCN(CC)C(=O)COc1ccc2oc(C)c(C(=O)OC)c2c1,-1.1%,2.7%,?,-3.1%
CC(=O)c1ccc(N2CCN(C(=O)c3nn(Cc4ccccc4)c(=O)c4ccccc34)CC2)cc1,7.5%,?,18.4µM*,·
Cc1nc2cnc(OCc3ccccc3)nc2n(Cc2ccc(F)cc2)c1=O,·,3.1%,-11.9%,·
COc1cc(C(O)c2nc(-c3ccc(F)cc3OC)cs2)ccc1F (stereo not drawn),·,?,?,-2.4%
Cc1cc2oc(=O)cc(CN3CCCCC3)c2cc1O,·,?,?,-5.1%
COCc1cccc(-c2csc(C(O)c3cccc(OC)c3)n2)c1 (stereo not drawn),·,18.4µM*,?,-10.7%
CCOC(=O)c1[nH]c2c(c1C)C(=O)CC(c1ccc(OC)c(OC)c1)C2 (stereo not drawn),-6.6%,2.4%,-33.9%,-0.5%
N#C/C(=C\c1ccccc1C(=O)O)c1nc2ccccc2[nH]1,·,-3.8%,2.2%,0.5%
Cc1ncc(CO)c(/C=N/NC(=O)c2ccoc2C)c1O,-6.9%,?,?,25.1µM*
O=C(CN1C(=O)/C(=C/c2ccccc2F)Sc2ccccc21)NCC1CCCO1 (stereo not drawn),-0.2%,?,?,-0.7%
CC(C)C(=O)N1CCN(c2ccccc2NC(=O)c2ccc(Br)o2)CC1,1.2%,?,?,·
O=C(O)c1[nH]c2ccccc2c1C=NCc1ccccc1Cl,1.6%,-0.1%,-10.6%,?
CCC(=O)Nc1ccc(CC)cc1-c1nc2ccccc2n(CC(=O)Nc2cccc(Cl)c2)c1=O,5.7%,20.6µM*,?,-0.8%
COc1cc2[nH]c3c(c2cc1OC)CCN1CCCC[C@@H]31,·,14.0%,-4.9%,4.7%
SMILES,TDP1 inh,TDP1 cell CPT,TDP1 cell noCPT,ClpP mod
CCC(C)NC(=O)c1cn(CC)c2ccc(S(=O)(=O)N3CCc4ccccc4C3)cc2c1=O (stereo not drawn),2.3%,20.6µM*,?,-0.9%
COc1ccc(/C=C/C(=O)Oc2cccc(/C=N/NC(=O)COc3c(C)cccc3C)c2)cc1,1.0%,20.6µM*,14.6µM*,-3.1%
COc1ccc(NC(=O)c2ccc3ccccc3n2)cc1S(=O)(=O)N1CCCCC1,8.1%,20.6µM*,16.4µM*,1.0%
COc1ccc(S(=O)(=O)Nc2ccc3oc4c(c3c2)CCCC4)cc1,5.3%,?,20.6µM*,0.2%
COc1ccc(/C=N/NC(=O)COc2ccccc2-c2ccccc2)cc1,0.0%,0.581µM*,0.651µM*,-5.1%
CC1Cc2ccccc2N1C(=O)Cn1cc(C(F)(F)F)ccc1=O (stereo not drawn),·,-6.6%,?,1.1%
C[C@H](NS(=O)(=O)c1ccc2c(c1)OCCCO2)C(=O)N1CCN(Cc2ccc(C#N)cc2)CC1,-2.5%[56.1 µM],?,-49.6%,-3.1%

# High-throughput results from PubChem.
